PI5P4K alpha inh = PI5P4K alpha (human) kinase inhibition. P48426. PI5P4Kalpha enzyme, ADP-Glo luminescence, 60 min; stronger effect = lower value. max response, %. hit rate 1.2% among 330,000; active = max response of -50% or lower; inconclusive = between -30% and -50%; inactive = -30% or higher; note: value at the top dose of about 77 µM
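PI5P4Kalpha ADP-Glo assay; 5 microM ATP final; 60 min RT reaction; HEPES pH 7.4/EGTA/CHAPS, 5% DMSO; controls lacking substrate or enzyme; luminescent end-point.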
Pin1 inh = inhibitors of human Pin1 | Q13526 | hit rate 0.009% among 390,000 | Pin1 FP peptide displacement, HiFluor488, 10 min | Potency, µM (titrated, usually from 115 µM), for the others: at the highest dose activity, negative = inhibition, usual class: inhibitors; active = well fitted inhibition curve with a large enough effect in the polarisation, with a control signal flat, not every such curve was filed as active; inconclusive = small, poorly fitted or top-dose-only effect, or effect the other way, or a change in a side signal; inactive = no such curve, though single readings can be large or run the other way; the % refers to the polarisation; note: potency is the fitted concentration of half-maximal effect
PI4K2A inh = blocks human PI4K2A kinase activity; Q9BTU6; purified PI4K2A, ADP-Glo luminescence, 1 h; stronger effect = lower value; activity change, negative = inhibition, % at 76.9 µM; hit rate 0.13% among 420,000; AID 1346378; in the data active = activity change below about -50%; inconclusive = mostly about -30% to -49%;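 note: -100% = wells without enzyme as full effect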
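PI4K2A activity was measured by ADP-Glo luminescence: enzyme (4 ug/mL stock) and phosphatidylinositol (1.2 mM stock) in Tris pH 7.5/MgCl2/EGTA/Triton X-100 buffer were reacted with ATP (300 microM stock) for one hour at ambient temperature.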
Tb PFK block = T. brucei PFK enzyme inhibition; O15648; T. brucei PFK, ADP-Glo luminescence; Potency, µM (highest dose often 57.5 µM), for the others: top-dose activity, negative = inhibition, most hits filed as inhibitors; hit rate 0.17% among 330,000; AID 485367;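 note: potency is the fitted concentration of half-maximal effect; 0% = uninhibited 1x PFK enzyme wells and -100% = no-enzyme wells; nearly all actives have a fitted effect of over 60% in size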
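ADP-Glo luminescence quantified ADP after 45 min at room temperature, with 1.25 nM T. brucei PFK, 0.1 mM ATP and 0.5 mM fructose-6-phosphate in pH 8.0 TEA buffer. qHTS titrations up to 57 µM; curves classified by quality.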
Tb PGK inh = blocks T. brucei phosphoglycerate kinase | Potency, µM (highest dose often 57.5 µM), for the others: top-dose activity change, negative = inhibition, usual class: inhibitors | hit rate 0.043% among 380,000 | P07378 | PGK/GAPDH coupled, Kinase-Glo luminescence, 60 min; note: potency is the fitted concentration of half-maximal effect; nearly all actives have a fitted effect of over 60% in size
Target sequence (P07378 whole entry, looked up): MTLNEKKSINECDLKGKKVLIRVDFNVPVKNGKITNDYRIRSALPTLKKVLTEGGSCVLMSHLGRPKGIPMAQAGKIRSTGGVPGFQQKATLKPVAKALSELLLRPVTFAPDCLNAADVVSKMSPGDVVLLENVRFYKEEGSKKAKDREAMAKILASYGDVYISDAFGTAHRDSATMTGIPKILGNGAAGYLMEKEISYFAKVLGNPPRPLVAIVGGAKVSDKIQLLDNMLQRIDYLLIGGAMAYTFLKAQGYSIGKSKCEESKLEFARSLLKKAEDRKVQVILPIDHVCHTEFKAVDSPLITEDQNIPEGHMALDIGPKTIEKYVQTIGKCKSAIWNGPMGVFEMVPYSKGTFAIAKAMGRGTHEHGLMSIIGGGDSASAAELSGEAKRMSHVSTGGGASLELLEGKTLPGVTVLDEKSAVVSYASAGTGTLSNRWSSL
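Luminescent ATP detection (Kinase-Glo Plus) follows a 60-minute room-temperature incubation, with wells lacking PGK as controls. Buffer: 100 mM TEA (pH 7.6), 5 mM MgCl2, 0.01% Tween-20. Coupling enzyme GAPDH (100 nM final) supplies unstable 1,3-BPG in-well.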
ADP-Glo interf = ADP-Glo luciferase interference, PI5P4K counter-screen; 1,100 tested, under 10 active; ADP-Glo detection counter-screen, luciferase luminescence, no enzyme; shares compounds with PI5P4K alpha inh; Potency, µM (doses to about 76.9 µM), inactives show at the highest dose activity change, negative = inhibition, hits mostly inhibitors
* = called active by the depositor; i = inactive; ? = inconclusive; nt = no result shown. Many of the other results were omitted from the sample, so hits are more common in it than they were. Unless noted, calls come from the whole dose curve; as a rule, active = well fitted curve in the direction sought with a large enough effect; inconclusive = small, poorly fitted or top-dose-only effect, or another doubt; inactive = no such curve, though single readings can be large; an effect the other way counts as inactive or inconclusive. Unless noted, % is set by controls: 0 for no effect and ±100 for the full control effect.

SMILES	PI5P4K alpha inh	Pin1 inh	PI4K2A inh	Tb PFK block	Tb PGK inh	ADP-Glo interf
O=C(OCc1nnc(-c2ccccc2)o1)c1ccc(S(=O)(=O)NCc2ccco2)cc1	-54.4*	-7.2%	-12.9	-19.2%	-0.3%	-2.6%
CC(=O)Nc1ccc(NC(=S)Nc2ccc(Br)cc2)cc1	-74.6*	?	4.9	-2.5%	-1.8%	-3.2%
O=C(Nc1cccc(S(=O)(=O)NC2=NCCCCC2)c1)c1cc(-c2ccco2)nc2ccccc12	-73.0*	?	?	1.9%	-14.6%	-9.5%
COC(=O)[C@]12C[C@H](CC(=O)NCc3ccccc3)C(=O)N(CCC3=CCCCC3)C1=C[C@H](C1CCCC1)O[C@@H]2C	nt	nt	-2.2	nt	nt	nt
CCOc1ccc(CCNS(=O)(=O)c2cn(C)cn2)cc1OCC	-25.6	-7.7%	-2.3	4.9%	i	0.3%
O=C(c1ccccc1)N1CCN(c2nc(-c3ccc(Br)cc3)cs2)CC1	nt	12.7%	nt	nt	nt	nt
CC(=O)c1cccc(NC(=O)c2cc(-c3ccco3)nc3ccccc23)c1	-50.8*	52.2%	-1.5	-0.1%	-10.7%	4.4%
CCOc1ccc(NC(=O)N2CCC(n3nnc4ccccc43)CC2)cc1	-51.5*	-7.4%	-0.2	-3.5%	-14.0%	1.7%
Cn1c(=O)c2[nH]c(SCC(=O)NCCc3ccc(F)cc3)nc2n(C)c1=O	nt	nt	94.5	nt	nt	nt
CCCOc1ccc(CSc2ncn[nH]2)cc1	-70.7*	5.2%	-5.1	-1.3%	i	3.2%
NC(=O)COc1ccc(-n2cnnn2)cc1	-69.6*	?	-10.0	-15.4%	-7.9%	0.4%
O=C(NCc1c(F)cccc1F)C1CCCN(c2ncccn2)C1 (stereo not given)	nt	nt	1.1	nt	nt	nt
Cc1ccc(-n2c(=O)[nH]c3sc4c(c3c2=O)CCCC4)cc1	nt	4.7%	-0.1	nt	i	nt
COc1ccc(S(=O)(=O)N2CCN(C(=O)c3cc4c(s3)CCC4)CC2)cc1	-82.1*	nt	?	?	?	4.6%
CC(=O)N1c2ccc(S(=O)(=O)Nc3ccc(C)c(C)c3)cc2CC1C (stereo not given)	nt	9.3%	nt	nt	nt	nt
CCS(=O)(=O)c1ccc2oc(Nc3ccc(C(C)C)cc3)nc2c1	-50.4*	-1.8%	1.1	-10.7%	i	-5.6%
N#CC1=C2SCN(c3ccc(F)cc3)CN2C(=O)CC1c1cccc(F)c1 (stereo not given)	-59.4*	-1.6%	-6.4	-6.6%	i	2.9%
Cc1c(C(=O)N2CCCC2)oc2ccc(Br)cc12	-60.6*	3.2%	-0.3	-8.8%	4.1%	-5.0%
Cc1ccc(-c2csc(NC(=O)c3ccccc3Cl)c2C(=O)O)cc1	-54.6*	-3.3%	-0.3	-3.1%	-4.0%	4.3%
Cc1ccc(-c2csc(NC(=O)c3ccc(Br)cc3)c2C(=O)O)cc1	-76.7*	-13.1%	-4.2	5.0%	-8.5%	-0.1%
C=C(C)CSc1nnc(-c2cc(-c3ccc(OC)cc3)n[nH]2)n1N	nt	nt	0.1	nt	nt	nt
Cc1ccc(NC(=O)CN(C)C(=O)COc2ccc(C(=O)c3ccc(F)cc3)cc2)cc1	-2.3	-0.8%	-7.2	-0.2%	-1.0%	4.7%
N#CCC[C@@H]1CC[C@]2(CCCN(C(=O)C3CCCC3)C2)O1	nt	nt	1.6	nt	nt	nt
CCOC(=O)C1CCCN(C2=NC(=O)/C(=C/c3ccc(OC)cc3)S2)C1 (stereo not given)	1.2	?	0.5	3.0%	-4.6%	nt
O=C(O)c1ccc(Cl)c(S(=O)(=O)Nc2ccc3[nH]c(=O)[nH]c3c2)c1	-64.8*	-19.1%	0.2	-14.2%	-5.5%	4.8%
Cc1nc2n(c(=O)c1CCN1CCC(C(=O)c3ccc(F)cc3)CC1)CCS2	nt	nt	-4.5	nt	nt	nt
COc1ccc(-c2cc(=O)oc3cc(OC(=O)C4CCCCC4)c(Cl)cc23)cc1	-55.4*	-0.8%	-0.5	5.6%	-0.5%	-4.6%
